# Measured values as given in PubChem BioAssay.
# The source made the active and inactive calls. No rule for the calls is given here.
# Target: Pantothenate synthetase (Mycobacterium tuberculosis (strain ATCC 25618 / H37Rv)) (UniProt P9WIL5)
# Assay: Recombinant Mtb pantothenate synthetase (PanC) inhibitors, coupled enzyme, confirmatory (AID 375);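 also: 0% = full reaction with vehicle and 100% = no enzyme background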
# Conditions: coupled enzyme assay; at 10 µM, stronger effect = higher value
# Pantothenate synthetase (Mycobacterium tuberculosis (strain ATCC 25618 / H37Rv)), sequence (P9WIL5 whole entry, looked up): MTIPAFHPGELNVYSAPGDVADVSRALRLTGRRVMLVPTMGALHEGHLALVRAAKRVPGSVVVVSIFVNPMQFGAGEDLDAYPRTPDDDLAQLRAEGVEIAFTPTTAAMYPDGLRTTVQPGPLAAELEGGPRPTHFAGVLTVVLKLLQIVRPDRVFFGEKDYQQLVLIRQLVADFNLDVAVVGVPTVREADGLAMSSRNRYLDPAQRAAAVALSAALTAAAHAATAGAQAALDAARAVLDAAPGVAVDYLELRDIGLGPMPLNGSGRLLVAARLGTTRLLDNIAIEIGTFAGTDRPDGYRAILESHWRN
row,SMILES,inhibition
1,CCOC(=O)c1c(COC(=O)c2ccco2)nc2ccccc2[n+]1[O-],0% (inactive)
2,Cc1ccccc1Nc1nc(N)nc(CSCc2c(C)noc2C)n1,0% (inactive)
3,CCC1CCCCN1C(=O)CSc1nnc(-c2ccc(OC)cc2)o1 (stereo not given),0% (inactive)
4,Cc1cc(=O)oc2ccc(OCC(=O)N3CCC(C)CC3)cc12,0% (inactive)
5,CCn1c(C)c(CCC(=O)O)c(=O)n2nc(-c3ccccc3OC)cc12,0% (inactive)
6,CCN(C(=O)c1c(OC)cccc1OC)c1nnc(-c2cccnc2)s1,0% (inactive)
7,CCS(=O)(=O)c1nc2ccccc2n1Cc1ccccc1Cl,1% (inactive)
8,CN1CCCC(OC(=O)c2ccc3c(c2)OCCO3)C1 (stereo not given),0% (inactive)
9,Cc1nc2ccccc2cc1C(=O)NCc1ccco1,0% (inactive)
10,Cn1nc(-c2ccc(N3CCCCC3)c(NC(=O)c3ccco3)c2)c2ccccc2c1=O,0% (inactive)
11,O=C(NCc1ccc2c(c1)OCO2)C1CCCN(S(=O)(=O)c2cccnc2)C1 (stereo not given),0% (inactive)
12,c1ccc(CSc2nnc(-c3cccs3)n2Cc2ccco2)cc1,0% (inactive)
13,COc1cccc(C2CC(=O)Nc3cc4c(cc32)OCCO4)c1OC(C)C (stereo not given),1% (inactive)
14,CC(C)(C)NC(=O)COC(=O)c1snc(C(=O)NC2CCCCC2)c1N,3% (inactive)
15,COc1ccc(CNC(=O)COC(=O)c2n[nH]c3ccccc23)cc1OC,7% (inactive)
16,O=C(CCc1ccccc1)Nc1ccncc1,0% (inactive)
17,COP(C)(=O)c1c(C)nn(-c2ccccc2)c1C (stereo not given),0% (inactive)
18,O=C(CN(CC1CCCO1)S(=O)(=O)c1ccc(S(=O)(=O)NC2CC2)cc1)Nc1ccccc1 (stereo not given),0% (inactive)
19,CN1CCN(S(=O)(=O)c2ccc(NC(=O)c3ccc(F)cc3)cc2)CC1,0% (inactive)
20,CCOC(=O)c1[nH]c(C)c(C(=O)Nc2ccccc2F)c1C,3% (inactive)

row,SMILES,inhibition
1,CCC(=O)OCCn1c(=O)c2cc3c(=O)n(CCOC(=O)CC)c(=O)c3cc2c1=O,0% (inactive)
2,O=C(COc1ccccc1)N1CCN(C(=O)c2cccc(F)c2)CC1,1% (inactive)
3,Cc1nc(CCNS(=O)(=O)c2cccs2)cs1,0% (inactive)
4,COC(=O)c1c(NC(=O)C2CC=CCC2C(=O)O)sc(C(N)=O)c1C (stereo not given),1% (inactive)
5,COC(=O)c1ccccc1NC(=O)c1noc2c1CC(C(C)(C)C)CC2 (stereo not given),2% (inactive)
6,Cc1c(C(=O)NCc2ccoc2)oc2ccc3c(c12)C(=O)CC(C)(C)O3,2% (inactive)
7,CSc1n[nH]c(NCc2ccccc2)n1,6% (inactive)
8,COc1ccc(C(=O)COC(=O)CCn2nnc(-c3cccs3)n2)cc1,0% (inactive)
9,Cc1ccc(C(C)C)c(OCCn2c(=O)oc3ccccc32)c1,0% (inactive)
10,COc1ccc(CCNc2oc(-c3ccco3)nc2C#N)cc1,2% (inactive)
11,CC(C)=CCCC(C)N(C=O)C(C)CCC=C(C)C (stereo not given),3% (inactive)
12,c1ccc(Nc2ccccc2Nc2ccccn2)nc1,0% (inactive)
13,O=C(CSc1nnc(-c2c[nH]c3ccccc23)o1)N(Cc1ccccc1)c1ccc(F)cc1,0% (inactive)
14,OC(CNCC1COc2ccccc2O1)COCc1cccs1 (stereo not given),0% (inactive)
15,N#CC1=C(SCC(=O)NC2CCCCC2)NC(=O)CC1c1ccco1 (stereo not given),8% (inactive)
16,O=C(O)c1ccc(COc2c(F)c(F)cc(F)c2F)cc1,0% (inactive)
17,CCC1CCCCN1S(=O)(=O)c1ccc(C(=O)Nc2nnc(-c3ccccc3Cl)o2)cc1 (stereo not given),4% (inactive)
18,CN(C)Cc1c(O)ccc2oc(Cc3ccccc3)cc12,8% (inactive)
19,O=c1cc(-c2ccc(Cl)cc2)[nH][nH]1,1% (inactive)
20,Cn1c(=O)c2c(nc3sccn32)n(C)c1=O,0% (inactive)
